# Calls of active or inactive are those of the source. Unless noted, how the calls were made is not given here.
# Key:
# [1] = test system: Wnt5a (protein binding on small-molecule microarray); test: Wnt5a binders on small-molecule microarray, primary screen, biophysical, 635/667 nm fluorescence (AID 1142); details: 635 nm fluorescence, higher = more signal;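 further: fluorescence read at 667 nm with signal to noise per printed feature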
# [2] = cell viability in Huh7 cells, primary screen, cytotoxicity control for HCV replication inhibitor project, CellTiter-Glo luminescence, basal, 48 h (AID 1143); details: Huh7 HCV replicon, higher = more signal, called active from +8 up or from −8 down;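 further: Huh7 hepatoma cells carrying a hepatitis C replication reporter with no stimulus; test concentration not given here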
# [3] = P. aeruginosa biofilm formation inhibitors, primary screen, PAO1 strain, BacTiter-Glo luminescence, LB-PBS (AID 1144); details: 12 h, higher = more signal
# [4] = CREB reporter modulators without forskolin, primary screen, cell-based, PC12, CRE-LacZ reporter, unstimulated (AID 1145); details: no forskolin, luminescence, 4.5 h, higher = more signal, called active from +8 up or from −8 down
# [5] = CREB reporter modulators under forskolin, primary screen, cell-based, PC12, CRE-LacZ reporter, forskolin-stimulated (AID 1146); details: luminescence, 4.5 h, higher = more signal, called active from +8 up or from −8 down;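 further: PC12 cells with 6xCRE LacZ reporter stimulated by forskolin 10 µM; beta-galactosidase reporter signal reflecting CREB driven transcription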
# [6] = biological target: Streptavidin (Streptomyces avidinii) (UniProt P22629); test: streptavidin binders on small-molecule microarray, primary screen, artefact control for SMM compound annotation, biophysical, 635/667 nm fluorescence (AID 1147); details: streptavidin binding, higher = more signal;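 further: signal reflects streptavidin binding to arrayed compounds as a control protein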
# Streptavidin (Streptomyces avidinii), sequence (P22629 whole entry, looked up): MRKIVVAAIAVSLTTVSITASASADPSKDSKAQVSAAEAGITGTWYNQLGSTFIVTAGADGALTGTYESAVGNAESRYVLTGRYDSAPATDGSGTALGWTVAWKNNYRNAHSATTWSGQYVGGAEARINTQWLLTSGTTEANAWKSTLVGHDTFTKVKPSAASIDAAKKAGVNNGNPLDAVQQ
# [7] = small-molecule binders of probe aInhba, primary screen, biochemical, small-molecule microarray, 635/667 nm fluorescence (AID 1148); details: higher = more signal;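 further: score merges 667nm spot fluorescence with signal-to-noise for antibody binding to printed compounds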
# [8] = biological target: Torsin-1A (Homo sapiens) (UniProt O14656); test: torsin A binders from cell lysate, primary screen, small-molecule microarray, wild-type, 635/667 nm (AID 1149); details: COS7 hTOR1A-WT lysate, 635 nm fluorescence, higher = more signal
# Torsin-1A (Homo sapiens), sequence (O14656 whole entry, looked up): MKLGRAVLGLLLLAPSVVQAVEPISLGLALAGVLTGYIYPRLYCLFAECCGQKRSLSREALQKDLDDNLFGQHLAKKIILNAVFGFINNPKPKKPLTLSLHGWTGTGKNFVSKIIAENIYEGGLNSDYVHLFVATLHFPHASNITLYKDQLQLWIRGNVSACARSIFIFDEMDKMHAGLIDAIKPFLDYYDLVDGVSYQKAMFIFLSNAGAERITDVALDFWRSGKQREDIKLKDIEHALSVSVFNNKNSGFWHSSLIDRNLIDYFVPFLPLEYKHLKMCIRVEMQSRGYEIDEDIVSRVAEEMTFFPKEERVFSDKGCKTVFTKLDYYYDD
# [9] = biological target: Torsin-1A (Homo sapiens) (UniProt O14656); test: small-molecule binders of mutant TOR1A in lysate, primary screen, cell lysate, small-molecule microarray, COS7 lysate, 635/667 nm fluorescence (AID 1150); details: COS7 hTOR1A mutant lysate, 635 nm fluorescence, higher = more signal;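 further: score pools 667 nm emission and signal to noise measuring lysate protein binding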
# [10] = test system: Sonic hedgehog protein (Shh); test: small-molecule binders of Shh protein, primary screen, biochemical, small-molecule microarray, 635/667 nm fluorescence (AID 1151); details: small-molecule microarray binding, 635 nm fluorescence; higher = more signal;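 further: Shh protein binding to compounds spotted on small-molecule microarray slides; score combines spot fluorescence intensity with signal-to-noise across triplicate slides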
SMILES,composite z-score [1],z-score [2],z-score [3],z-score [4],z-score [5],composite z-score [6],composite z-score [7],composite z-score [8],composite z-score [9],composite z-score [10]
C[C@@H]1C=CCC(=O)OC[C@H](C)C(=O)N[C@@H](C)C(=O)OC1,0.268,-0.568 (inactive),-0.298 (inactive),-0.887 (inactive),-0.24 (inactive),0.34,-0.0044,1.51,0.527,1.3
CO[C@@H]1COC(=O)CC=C[C@@H](C)COC(=O)[C@H](COCc2ccccc2)NC(=O)CC=C[C@H]1C,-0.146,0.185 (inactive),0.324 (inactive),0.605 (inactive),-0.201 (inactive),-0.214,-0.128,2.33,2.51,1.77
CCN1C(=O)[C@H]2[C@H]3[C@H](O)[C@H](O)CC(=NO[C@@H]4O[C@H](CO)[C@@H](O)[C@H](O)[C@H]4O)[C@@H]3CC[C@H]2C1=O,-0.215,0.499 (inactive),0.00567 (inactive),-0.925 (inactive),-0.951 (inactive),-0.933,-0.249,1.47,-0.213,0.365
CC[C@@H](c1ccccc1)n1c(=O)n2n(c1=O)[C@H]1[C@H](O)[C@@H]3O[C@@H]3C(=NOCC=C(C)CCC=C(C)C)[C@H]1CC2,0.33,-1.53 (inactive),0.0433 (inactive),1.07 (inactive),0.889 (inactive),-0.124,-0.0963,0.216,0.366,1.88
COC(=O)[C@@]1(Cc2ccc(OC)cc2)[C@H]2c3cc(C(=O)N4CCCC4)n(Cc4cc(F)c(F)c(F)c4)c3C[C@H]2CN1C(=O)c1ccccc1,2.29,-3.23 (inactive),0.112 (inactive),0.0041 (inactive),0.589 (inactive),2.6,1.87,0.188,0.538,-0.241
CCCCCCc1nc(CCCc2cc3c(c(CCCCCC)n2)[Si](C(C)C)(C(C)C)O[C@H]3c2ccccc2)cc2c1[Si](C(C)C)(C(C)C)O[C@H]2c1ccccc1,-0.0661,-0.636 (inactive),0.182 (inactive),-0.0106 (inactive),-0.222 (inactive),0.0479,-0.0972,-0.285,-0.0949,0.406
CC(C)[C@@H](OCc1ccccc1)[C@H](C)C=NOC[C@@H](C)[C@H](OCc1ccccc1)C(C)C,0.187,0.459 (inactive),0.627 (inactive),0.471 (inactive),-0.144 (inactive),0.118,-0.128,0.256,0.204,0.256
CCOC(=O)C1=CC[C@H]2C(=O)N(CC)C(=O)[C@@H]12,0.281,-0.0046 (inactive),-0.929 (inactive),-0.228 (inactive),0.687 (inactive),0.0789,-0.0719,0.483,-0.552,0.13
